Assay results as given in PubChem BioAssay AID651871 (Sanford-Burnham Center for Chemical Genomics, 2012).
“And” between values parts separate entries of the source, which are not always exact repeats. Equal entries are not always repeated.

test system: HL-1; assay: cardiomyocyte survival under oxidative or metabolic stress – cell-based, panel, H9c2 and HL-1, ATP luminescence, set 2, SAR follow-up (AID 651871); conditions: H9c2/HL-1 cardiomyocytes, 2-deoxyglucose stress, with 2-deoxyglucose, run 10, at 79 µM (top of the series);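 also: cells exposed to stressor for 2 h before ATP readout; reference of the scale not given here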

| SMILES | activity (protection/inhibition) |
| --- | --- |
| COc1ccc2nc(-c3cc(OC)c(OC)c(OC)c3)cc(C(=O)NCC(=O)Nc3ccc(C(C)=O)cc3)c2c1 | 56% |
| COc1ccc2c(c1OC)C(=O)N1c3ccccc3C(=O)N(Cc3cccc(Cl)c3Cl)C21 (stereo not drawn) | 36.7% and -11.3% |
| CCOC(=O)c1cccc(NC(=O)CNC(=O)c2cc(-c3cc(OC)c(OC)c(OC)c3)nc3ccccc23)c1 | 98.6% |
